± gives the uncertainty stated by the source.
system: U87; assay: cell viability relative to vehicle control; higher = less growth inhibition (less active); conditions: 10 µM; 72 h
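Also: viable cell number estimated from Alamar Blue fluorescence read at 560/90, part of a single-dose primary screen of an FDA-approved drug library.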

Point of comparison: `Cc1nc(=O)c2cc(CN(C)c3ccc(C(=O)N[C@@H](CCC(=O)O)C(=O)O)s3)ccc2[nH]1`, cell viability 85.4 ± 1.4%. Against it:
- CN1[C@@H]2CC[C@H]1C[C@@H](OC(=O)c1c[nH]c3ccccc13)C2 — higher, 105.3 ± 0.81%
- Clc1ccccc1C(c1ccccc1)(c1ccccc1)n1ccnc1 — higher, 107.5 ± 0.99%
- CC(=O)O[C@H]1C[C@@H]2CC[C@@H]3[C@H](CC[C@@]4(C)[C@H]3C[C@H]([N+]3(C)CCCCC3)[C@@H]4OC(C)=O)[C@@]2(C)C[C@@H]1N1CCCCC1 — higher, 103.2 ± 0.3%
- Cc1[nH]cnc1CN1CCc2c(c3ccccc3n2C)C1=O — higher, 93.5 ± 2.2%
- CCN(CC)CC(=O)Nc1c(C)cccc1C — higher, 94.8 ± 2.8%
- COC(=O)CCc1ccc(OCC(O)CNC(C)C)cc1 (stereo not given) — higher, 128 ± 3%
- CC[C@H](C)C(=O)O[C@H]1C[C@H](O)C=C2C=C[C@H](C)[C@H](CC[C@@H](O)C[C@@H](O)CC(=O)O)[C@H]21 [PRAVASTATIN Sodium] — higher, 105.9 ± 0.46%
- C[C@]12CC[C@@H]3c4ccc(O)cc4CC[C@H]3[C@@H]1CC[C@@H]2O — higher, 97.2 ± 2.4%
- C=CCc1ccc(O)c(-c2ccc(O)c(CC=C)c2)c1 — higher, 100.7 ± 1%
- OCc1cccnc1 — higher, 108 ± 1.5%
- O=C(O)CCc1nc(-c2ccccc2)c(-c2ccccc2)o1 — higher, 129 ± 2.2%
- O=C(O[C@H]1[C@H](Oc2ccccc2COC(=O)C2(O)C=CCCC2=O)O[C@H](CO)[C@@H](O)[C@@H]1O)c1ccccc1 (stereo not given in full) — higher, 104 ± 2.2%
- CC1CNc2c(cccc2S(=O)(=O)N[C@@H](CCCNC(=N)N)C(=O)N2CC[C@@H](C)C[C@@H]2C(=O)O)C1 (stereo not given in full) — higher, 105 ± 2.8%
- CN1CCN(c2nc3cc(C(F)(F)F)ccc3n3cccc23)CC1 — higher, 111 ± 2%

From the supplement of paper PMC3898565
